Read-out in experiment [1]: UDP glucuronosyltransferase (UGT1A6), UGT1A6 (gene 54578)
As to the kind of experiment: LTEA_HepaRG_UGT1A6: Life Technologies and Expression Analysis (LTEA) Assay for UDP glucuronosyltransferase (UGT1A6) using HepaRG (AID 2283539; active = hit-call score of the fitted dose curve at least 0.9, where 1 is the maximum; inactive = score below 0.9). To be noted: mRNA level, 48 h; actives raise or lower the signal. The method in brief:
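Endpoint is UGT1A6 transcript induction or loss in a human liver cell line, quantified by TaqMan qRT-PCR 48 h after dosing. Concentrations ran from 100 uM downward in half-log steps in 0.5% DMSO; activity was fitted in both directions versus vehicle.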

Read-out in experiment [2]: X-box binding protein 1 (XBP1), XBP1 (gene 7494)
The experiment is described as follows: LTEA_HepaRG_XBP1: Life Technologies and Expression Analysis (LTEA) Assay for X-box binding protein 1 (XBP1) using HepaRG (AID 2283540; active = hit-call score of the fitted dose curve at least 0.9, where 1 is the maximum; inactive = score below 0.9). To be noted: mRNA level, 48 h; actives raise or lower the signal. The method in brief:
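Human HepaRG monolayers receive test chemical for 48 h across an eight-point half-log series starting at 100 uM. XBP1 mRNA gain or loss is scored against DMSO by qRT-PCR.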

Experiment [3] is described as follows: LTEA_HepaRG_LDH_cytotoxicity: Cytotoxicity Assessment in the Life Technologies and Expression Analysis (LTEA) Assay (AID 2283563).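 As to AC50: LDH activity released into spent culture medium as a marker of cell death.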 Put shortly:
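Human HepaRG hepatic cells are treated with test chemicals for 48 h at up to 100 uM in 0.5% DMSO. Cytotoxicity is scored from medium LDH against the vehicle control.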

A short description of experiment [4]: ATG_XTT_Cytotoxicity: Cytotoxicity Assessment in the Attagene TRANS-FACTORIAL HepG2 Assay (AID 2283584).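 As to AC50: XTT signal for cell number as viability in transfected HepG2 cells; cells exposed to compound for 24 h before reading; active means loss of viability signal versus DMSO baseline.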 Put shortly:
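Transfect HepG2 with GAL4-UAS reporter units, dose compound, incubate 24 h, then measure viable cell number by XTT. Fit concentration response against DMSO baseline.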

Experiment [5] is described as follows: TOX21_p53_BLA_p2_viability: Viability Assessment in the Tox21 HCT-116 p53 Agonism Beta-lactamase Assay, Phase 2 (AID 2283591).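 Also: actives lower the ATP signal meaning cytotoxicity.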 Put shortly: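 HCT116 p53-bla cells, 4000/well, dosed after 5 h plating (217-fold dilution of DMSO stocks) and incubated 16 h at 37C. Viability taken as cellular ATP by CellTiter-Glo luminescence after 30 min RT; signal loss marks cytotoxicity.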

In experiment [6] the target is Cellular tumor antigen p53 (Homo sapiens) (UniProt P04637). The experiment is described as follows: TOX21_p53_BLA_p2_ratio: Tox21 HCT-116 p53 Agonism Beta-lactamase Assay, Ratio, Phase 2 (AID 2283592). The method in brief: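 An inducible beta-lactamase reporter in HCT116 cells signals p53 pathway activation. After 16 h chemical exposure at 37C, cells load CCF4-AM substrate for 2 h at room temperature; activity is the cleaved/uncleaved emission ratio relative to DMSO.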

Experiment [7] is described as follows: TOX21_p53_BLA_p3_viability: Viability Assessment in the Tox21 HCT-116 p53 Agonism Beta-lactamase Assay, Phase 3 (AID 2283593).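 Also: cells exposed to compound for 16 h before reading.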 Put shortly: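 HCT116 cells, 4000/well, dosed 5 h after plating by pin transfer (217-fold dilution from DMSO stock) and incubated 16 h at 37C, 5% CO2. Viability read as ATP luminescence with CellTiter-Glo after 30 min at room temperature.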

Experiment [8] has as its target Cellular tumor antigen p53 (Homo sapiens) (UniProt P04637). As to the kind of experiment: TOX21_p53_BLA_p3_ratio: Tox21 HCT-116 p53 Agonism Beta-lactamase Assay, Ratio, Phase 3 (AID 2283596). Put shortly:
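HCT116 p53-bla cells (4000/well) given compound in DMSO (217-fold dilution) after 5 h, incubated 16 h at 37C. CCF4-AM substrate 2 h at room temperature; 460/530 nm emission ratio, gain fitted against DMSO.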

A short description of experiment [9]: TOX21_p53_BLA_p4_viability: Viability Assessment in the Tox21 HCT-116 p53 Agonism Beta-lactamase Assay, Phase 4 (AID 2283597).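 Also: hits lower the luminescence signal meaning cytotoxicity.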 Put shortly:
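Compound exposure of HCT116 cells lasts 16 h at 37C, 5% CO2, with DMSO stocks diluted 217-fold. Cellular ATP is then quantified by CellTiter-Glo luminescence after 30 min at room temperature.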

Experiment [10] has as its target Cellular tumor antigen p53 (Homo sapiens) (UniProt P04637). The experiment is described as follows: TOX21_p53_BLA_p5_ratio: Tox21 HCT-116 p53 Agonism Beta-lactamase Assay, Ratio, Phase 5 (AID 2283599). Put shortly:
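HCT-116 p53-bla cells (4000/well) plated 5 h, dosed with compound (217-fold DMSO dilution) for 16 h at 37 C; CCF4-AM substrate 2 h at room temperature. Activity is the 460/530 nm emission ratio (405 nm excitation), fitted in gain-of-signal direction versus DMSO.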

Experiment [11] can be described thus: TOX21_p53_BLA_p5_viability: Viability Assessment in the Tox21 HCT-116 p53 Agonism Beta-lactamase Assay, Phase 5 (AID 2283600). Put shortly:
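Counter-readout for cytotoxicity: ATP-dependent luminescence from CellTiter-Glo, read in the beta-lactamase wells after 30 min at RT, following a 16 h compound exposure at 37C.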

Experiment [12] deals with Cellular tumor antigen p53 (Homo sapiens) (UniProt P04637). As to the kind of experiment: TOX21_p53_BLA_p4_ratio: Tox21 HCT-116 p53 Agonism Beta-lactamase Assay, Ratio, Phase 4 (AID 2283601). Put shortly: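 HCT-116 p53 beta-lactamase reporter cells (4000/well) preincubated 5 h, then compound (217-fold dilution of DMSO stock) for 16 h at 37C. CCF4-AM substrate added 2 h at room temperature; 460/530 nm emission ratio fitted upward versus DMSO.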

A short description of experiment [13]: Tanguay_ZF_120hpf_MORT_legacy: (Legacy) Oregon State University Tanguay Lab 120 Hour Post-fertilization zebrafish Assay for Mortality (AID 2283633). The method in brief: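 Mortality endpoint from a multiplexed whole-embryo zebrafish screen. Dechorionated wild-type embryos received compound at 6 hpf and remained under static exposure at 28C until 120 hpf, with death noted as a present/absent call.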

A short description of experiment [14]: Tanguay_ZF_120hpf_YSE_legacy: (Legacy) Oregon State University Tanguay Lab 120 Hour Post-fertilization zebrafish Assay for Yolk Sac Edema (AID 2283634). The method in brief: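 Readout: presence or absence of yolk sac edema at 120 hpf, fitted upward against DMSO controls. Exposure ran statically from 6 hpf in dechorionated embryos kept at 28C.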
Experiment [15] can be described thus: Tanguay_ZF_120hpf_AXIS_legacy: (Legacy) Oregon State University Tanguay Lab 120 Hour Post-fertilization zebrafish Assay for Body Axis Malformation (AID 2283635).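 As to AC50: potency for an increased fraction of larvae scored with body axis malformation.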 Put shortly:
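Static 6–120 hpf chemical exposure of dechorionated wild-type 5D zebrafish, one per well at 28C; morphology endpoint scored binary at 120 hpf relative to DMSO control.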

A short description of experiment [16]: Tanguay_ZF_120hpf_EYE_legacy: (Legacy) Oregon State University Tanguay Lab 120 Hour Post-fertilization zebrafish Assay for Eye Malformation (AID 2283636).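 Also: binary presence or absence of eye malformation scored by brightfield in 120 hpf larvae.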 The method in brief: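 Dechorionated Tropical 5D zebrafish embryos, one per well from 6 hpf, static exposure to 120 hpf at 28C, 0.64% DMSO. Eye malformation scored present/absent by brightfield; dead embryos not scored.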

The nature of experiment [17]: Tanguay_ZF_120hpf_SNOU_legacy: (Legacy) Oregon State University Tanguay Lab 120 Hour Post-fertilization zebrafish Assay for Snout Malformation (AID 2283637). The method in brief: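 Dechorionated tropical 5D wild-type zebrafish embryos exposed statically from 6 to 120 hpf at 28C, one per well, in 0.64% DMSO. Snout malformation scored as present/absent by brightfield at 120 hpf; dead embryos not scored.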

The nature of experiment [18]: Tanguay_ZF_120hpf_JAW_legacy: (Legacy) Oregon State University Tanguay Lab 120 Hour Post-fertilization zebrafish Assay for Jaw Malformation (AID 2283638).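 As to AC50: active means more embryos with jaw malformation than DMSO controls.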 The method in brief:
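Static waterborne exposure of dechorionated wild-type (Tropical 5D) zebrafish from 6 to 120 hpf at 28C, 0.64% DMSO vehicle; 5uM trimethyltin chloride served as positive control. Jaw morphology recorded as binary at 120 hpf.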

Experiment [19] can be described thus: Tanguay_ZF_120hpf_PE_legacy: (Legacy) Oregon State University Tanguay Lab 120 Hour Post-fertilization zebrafish Assay for Pericardial Edema (AID 2283640). The method in brief: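 Read-out is the presence or absence of pericardial edema at 120 hpf under brightfield, with gain of signal fitted against DMSO controls. Larvae (5D wild-type) were statically exposed at 28C with 0.64% final DMSO.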

The nature of experiment [20]: Tanguay_ZF_120hpf_OTIC_legacy: (Legacy) Oregon State University Tanguay Lab 120 Hour Post-fertilization zebrafish Assay for Otic Vesicle Malformation (AID 2283639). Put shortly: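 Tropical 5D wild-type zebrafish embryos were exposed statically in sealed, foil-covered plates at 28C until 120 hpf, with 0.64% (vol/vol) DMSO final. Otic vesicle malformation was scored present/absent by brightfield microscopy, with DMSO as baseline.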

Several values for one entry are separate records, joined by “and”; a condition that tells them apart may be missing. Equal values may be shown once. Records with an inconclusive call do not appear. A structure can be active in one record and inactive in another. Activity calls are given as the source filed them. The calls were made as follows, unless noted: active = hit-call score of the fitted dose curve at least 0.9, where 1 is the maximum; inconclusive = response in the unintended direction; inactive = score below 0.9.

Chain of Cellular tumor antigen p53 (Homo sapiens) (P04637 whole entry, looked up): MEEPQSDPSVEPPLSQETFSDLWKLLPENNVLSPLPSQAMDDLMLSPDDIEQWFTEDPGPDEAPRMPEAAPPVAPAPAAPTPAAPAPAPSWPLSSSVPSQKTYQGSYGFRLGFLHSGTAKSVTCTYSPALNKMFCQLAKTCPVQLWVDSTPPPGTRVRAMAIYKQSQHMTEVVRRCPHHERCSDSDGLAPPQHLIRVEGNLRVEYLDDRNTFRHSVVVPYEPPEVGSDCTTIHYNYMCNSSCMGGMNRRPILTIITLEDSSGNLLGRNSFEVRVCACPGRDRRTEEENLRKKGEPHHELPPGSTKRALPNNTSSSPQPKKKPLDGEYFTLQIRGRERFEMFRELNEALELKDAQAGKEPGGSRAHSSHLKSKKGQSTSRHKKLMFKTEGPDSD

As to `Oc1ccc(C(c2ccc(O)cc2)C(Cl)(Cl)Cl)cc1`, the AC50 in [1] was 79.2 µM (active); in [2], 74.1 µM (active); in experiment [3], 76.4 µM (active); in experiment [5] it was 54.6 µM (active) and 45.9 µM (active); in [6], 72.9 µM (active) and 69.1 µM (active); in experiment [7] it was 46.1 µM (active). For the same molecule, the AC50 is 72.1 µM (active) and 74.2 µM (active) in [8]; 38.3 µM (active) and 80.7 µM (active) in experiment [9]; 80.8 µM (active) and 85.1 µM (active) in [10]; 66.7 µM (active) in [11]; 64.5 µM (active) and 82.7 µM (active) in [12]; 63.4 µM (active) in experiment [15]. Besides, the results for the AC50 in experiment [17] and in [18] were 138 µM (active) and 117 µM (active), respectively. The result in experiment [4], in experiment [7], in experiment [11], in experiment [13], in experiment [14] and in experiment [16] was inactive. Further, the molecule was classed as inactive in [19].

For the molecule `O=C(c1ccc(O)cc1O)c1ccc(O)cc1O`, the molecule was classed as inactive in experiment [1], in [2], in [3], in experiment [4], in experiment [6] and in experiment [12]. For the same molecule, the call in experiment [13], in [14], in experiment [15], in experiment [16], in [17] and in experiment [18] was inactive. The molecule was called inactive in experiment [20] and in experiment [19]. The AC50 in experiment [6] is 73.1 µM (active); in [8] it was 73.8 µM (active) and 73.3 µM (active); in experiment [10], 76.4 µM (active) and 74.5 µM (active).

Regarding `C#C[C@]1(O)CC[C@H]2[C@@H]3CCC4=CC(=O)CC[C@@H]4[C@H]3CC[C@@]21CC`, the result in experiment [1], in experiment [2], in experiment [3], in experiment [4], in [5] and in experiment [6] was inactive. For the same molecule, the call in experiment [7], in experiment [8], in experiment [9], in experiment [10], in experiment [11] and in experiment [12] was inactive. In addition, the call in [13], in [15], in experiment [16], in [17], in [18] and in experiment [20] was inactive.

Take `O=C(c1ccccc1)C1CCCCC1`: the result in experiment [1], in experiment [2], in experiment [3], in experiment [4], in experiment [13] and in [14] was inactive. The outcome in [15], in [16], in [17], in experiment [18], in experiment [20] and in [19] was inactive.

Consider `CCCCC(CC)COC(=O)c1ccccc1C(=O)O` (stereo not drawn), for which the call in experiment [1], in [2], in [3], in [4], in [5] and in experiment [6] was inactive. In addition, the result in [7], in [8], in [9], in experiment [10], in experiment [11] and in experiment [12] was inactive. Further, the molecule was classed as inactive in experiment [13], in experiment [14], in [15], in experiment [16], in experiment [17] and in experiment [18]. Also, the molecule was called inactive in experiment [19].

Take `CC(C)CCCCCCc1ccc(O)cc1`: the molecule was classed as inactive in experiment [1], in [2], in experiment [3], in [5], in [6] and in experiment [7]. The result in [8], in experiment [9], in experiment [10], in [11], in [12] and in experiment [13] was inactive. The outcome in experiment [14], in experiment [15], in experiment [16], in experiment [17], in experiment [18] and in [20] was inactive. In [19], the molecule was called inactive. For the same molecule, the AC50 in experiment [4] is 50 µM (active) [middle of 4 runs]; in experiment [7] it was 66.6 µM (active) and 71.5 µM (active); in experiment [8], 71.2 µM (active); in experiment [9], 25.6 µM (active) and 34.7 µM (active); in experiment [10], 39.9 µM (active); in experiment [11] it was 37.2 µM (active). Further, in experiment [12], the AC50 is 46.2 µM (active) and 41.7 µM (active).

One may read the AC50 as the concentration at which the activity in the assay is half-maximal.

For the origin of these results see PubChem BioAssay (EPA / NIEHS).
